Experimental data as given in PubChem BioAssay AID624260 (Broad Institute, 2012).
Screen size: about 44,000 compounds; about 30 (0.07%) were called active. Inconclusive results (about 1%) are left out. No stated cut-off is given here; in the data, active means inhibition above about 54% (passing the limit was not always enough); inconclusive means no clear call, values can overlap the other calls. Many of the other results were omitted from the sample, so actives are more common in it than they were.

These molecules were tested against Histone-lysine N-methyltransferase NSD2 (Homo sapiens) (UniProt O96028) (assay: NSD2 histone methyltransferase activity blockers – biochemical, plate reader, single point, primary screen (AID 624260;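 further: inhibitors reduce the monomethyl H3K36 fluorescence signal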)). Conditions: NSD2-SET H3K36me1 DELFIA fluorescence, at 12.5 µM, active compounds read high.
Chain of Histone-lysine N-methyltransferase NSD2 (Homo sapiens) (O96028 whole entry, looked up): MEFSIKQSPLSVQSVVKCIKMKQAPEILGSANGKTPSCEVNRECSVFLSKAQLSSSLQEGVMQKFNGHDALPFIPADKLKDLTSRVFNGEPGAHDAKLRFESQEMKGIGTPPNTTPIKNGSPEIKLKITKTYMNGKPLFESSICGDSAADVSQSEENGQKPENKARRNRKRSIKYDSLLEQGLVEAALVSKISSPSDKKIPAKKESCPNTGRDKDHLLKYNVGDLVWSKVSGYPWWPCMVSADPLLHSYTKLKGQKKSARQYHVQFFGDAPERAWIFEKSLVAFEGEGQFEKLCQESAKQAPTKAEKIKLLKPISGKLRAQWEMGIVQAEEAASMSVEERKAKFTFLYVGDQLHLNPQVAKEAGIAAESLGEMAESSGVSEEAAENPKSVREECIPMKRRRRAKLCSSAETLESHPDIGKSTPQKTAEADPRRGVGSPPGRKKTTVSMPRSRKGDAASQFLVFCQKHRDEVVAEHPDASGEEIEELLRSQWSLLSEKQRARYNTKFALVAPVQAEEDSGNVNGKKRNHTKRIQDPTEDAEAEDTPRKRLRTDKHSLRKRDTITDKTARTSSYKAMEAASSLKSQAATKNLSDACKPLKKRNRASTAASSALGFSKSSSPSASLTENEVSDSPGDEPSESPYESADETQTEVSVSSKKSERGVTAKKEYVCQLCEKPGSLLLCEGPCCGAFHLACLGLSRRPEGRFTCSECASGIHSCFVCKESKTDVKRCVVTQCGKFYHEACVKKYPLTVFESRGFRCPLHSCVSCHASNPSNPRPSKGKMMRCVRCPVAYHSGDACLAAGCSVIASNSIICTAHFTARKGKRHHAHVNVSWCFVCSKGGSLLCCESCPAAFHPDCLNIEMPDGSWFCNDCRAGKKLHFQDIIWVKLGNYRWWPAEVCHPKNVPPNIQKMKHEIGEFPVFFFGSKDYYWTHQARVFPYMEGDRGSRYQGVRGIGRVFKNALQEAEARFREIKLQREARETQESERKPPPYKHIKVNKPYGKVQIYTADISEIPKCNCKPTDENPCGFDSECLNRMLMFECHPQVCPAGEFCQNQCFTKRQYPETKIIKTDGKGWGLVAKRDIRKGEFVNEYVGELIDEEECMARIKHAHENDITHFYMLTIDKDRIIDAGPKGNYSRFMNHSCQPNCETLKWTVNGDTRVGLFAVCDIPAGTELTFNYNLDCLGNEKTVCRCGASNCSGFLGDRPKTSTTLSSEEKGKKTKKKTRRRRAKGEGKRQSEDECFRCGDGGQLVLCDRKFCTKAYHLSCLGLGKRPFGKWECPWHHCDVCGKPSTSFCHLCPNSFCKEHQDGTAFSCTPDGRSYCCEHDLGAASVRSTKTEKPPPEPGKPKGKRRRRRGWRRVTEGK

inhibition, inactive:
C[C@@H]1CN([C@@H](C)CO)C(=O)c2c(c3ccccc3n2C)-c2ccccc2CO[C@@H]1CN(C)S(=O)(=O)c1ccc(F)cc1 -1.17%
C[C@H](CO)N1C[C@H](C)[C@@H](CN(C)C(=O)C2CCCCC2)Oc2cc(C3=CCCC3)ccc2S1(=O)=O -2.1%
C[C@H](CO)N1C[C@H](C)[C@H](CN(C)Cc2ccncc2)Oc2cc(-c3cncnc3)ccc2S1(=O)=O -4.69%
COCC#Cc1ccc2c(c1)O[C@H](CN(C)C(=O)CC1CC1)[C@@H](C)CN([C@@H](C)CO)S2(=O)=O 8.01%
C[C@@H]1CN([C@H](C)CO)S(=O)(=O)c2ccc(C#CCN(C)C)cc2O[C@H]1CN(C)C(=O)CC1CC1 2.71%
COc1ccc(S(=O)(=O)Nc2ccc3c(c2)C(=O)N([C@@H](C)CO)C[C@H](C)[C@@H](CN(C)S(=O)(=O)c2ccc(C)cc2)OCCCC[C@@H](C)O3)cc1 -8.56%
CCCNC(=O)C[C@H]1C[C@@H]2c3cc(NC(=O)C4CCOCC4)ccc3O[C@@H]2[C@@H](CO)O1 11%
C[C@@H](O)C#Cc1ccc2c(c1)O[C@@H](CN(C)Cc1cccnc1)[C@@H](C)CN([C@@H](C)CO)S2(=O)=O 3.08%
COc1ccc(NC(=O)N(C)C[C@@H]2Oc3ccc(NC(=O)Cc4cn(C)c5ccccc45)cc3CC(=O)N([C@@H](C)CO)C[C@H]2C)cc1 -6.14%
C[C@@H]1CN([C@H](C)CO)C(=O)c2cc(C#CCN(C)C)cnc2O[C@@H]1CN(C)C(=O)Cc1cccnc1 -1.47%
C[C@H](CO)N1C[C@H](C)[C@@H](CN(C)Cc2ccccn2)Oc2ncc(-c3cccc(F)c3)cc2C1=O 2.22%
C[C@@H]1CN([C@@H](C)CO)C(=O)c2cc(C#Cc3ccncc3)cnc2O[C@@H]1CN(C)C(=O)CN(C)C 3.43%
CCCNC(=O)C[C@H]1C[C@@H]2c3cc(NC(=O)COC)ccc3O[C@@H]2[C@@H](CO)O1 3.25%
C[C@@H]1CN([C@@H](C)CO)C(=O)Cc2cc(NS(=O)(=O)c3ccc(Cl)cc3)ccc2O[C@H]1CN(C)C(=O)Nc1cccc2ccccc12 -4.23%
C/C=C/c1cnc2c(c1)C(=O)N([C@@H](C)CO)C[C@@H](C)[C@H](CN(C)Cc1cncnc1)O2 2.06%
COc1ccc(NC(=O)N(C)C[C@@H]2OCc3ccccc3-c3c(n(C)c4ccccc34)C(=O)N([C@H](C)CO)C[C@H]2C)cc1 -10.2%
COc1ccccc1NC(=O)N[C@H]1CC[C@@H](CC(=O)NCc2ccc(Cl)c(Cl)c2)O[C@H]1CO -9.36%
C[C@H]1CN([C@@H](C)CO)C(=O)c2cc(-c3cccc(F)c3)cnc2O[C@@H]1CN(C)C(=O)c1ccccn1 3.24%
C[C@@H]1CN([C@@H](C)CO)C(=O)Cc2cc(NC(=O)Nc3ccc4c(c3)OCO4)ccc2O[C@H]1CN(C)S(=O)(=O)c1ccc(F)cc1 5.36%
COc1ccc(-c2cnc3c(c2)C(=O)N([C@@H](C)CO)C[C@H](C)[C@H](CN(C)C(=O)Cc2cccnc2)O3)cc1 -0.562%
C[C@H]1CN([C@@H](C)CO)S(=O)(=O)c2ccc(-c3cccc(C#N)c3)cc2O[C@H]1CN(C)CC1CC1 18.1%
COCC#Cc1ccc2c(c1)O[C@@H](CN(C)Cc1cccnc1)[C@@H](C)CN([C@H](C)CO)S2(=O)=O 5.56%
C[C@H]1CN([C@@H](C)CO)S(=O)(=O)c2ccc(-c3ccncc3)cc2O[C@@H]1CN(C)C(=O)CC1CC1 -0.24%
CC(C)CC#Cc1ccc2c(c1)O[C@H](CN(C)C(=O)c1cccnc1)[C@@H](C)CN([C@H](C)CO)S2(=O)=O 0.112%
C[C@H](CO)N1C[C@H](C)[C@@H](CN(C)S(=O)(=O)c2cccc(F)c2)Oc2cc(C#CCN(C)C)ccc2S1(=O)=O 0.824%
C[C@H](O)C#Cc1ccc2c(c1)O[C@H](CN(C)Cc1cccnc1)[C@H](C)CN([C@H](C)CO)S2(=O)=O 2.25%
COc1cc(/C=N/NC(=O)c2ccc(C(=O)NO)cc2)ccc1O -2.52%
C/C=C/c1cnc2c(c1)C(=O)N([C@@H](C)CO)C[C@@H](C)[C@H](CN(C)Cc1ccccc1)O2 1.34%
C[C@@H]1CN([C@@H](C)CO)S(=O)(=O)c2ccc(C#C[C@@H](C)O)cc2O[C@@H]1CN(C)CC1CC1 4.62%
C[C@@H](NC(=O)C[C@H]1C[C@@H]2c3cc(NC(=O)C4CCC4)ccc3O[C@@H]2[C@@H](CO)O1)c1ccccc1 -3.13%
C[C@@H]1CN([C@@H](C)CO)C(=O)Cc2cc(NS(=O)(=O)c3ccc(Cl)cc3)ccc2O[C@H]1CN(C)Cc1ccc(C(F)(F)F)cc1 -12.4%
O=C(C[C@@H]1C[C@@H]2c3cc(NC(=O)c4ccc5c(c4)OCO5)ccc3O[C@@H]2[C@@H](CO)O1)NCC1CC1 0.538%
CNC[C@@H]1OCCCC[C@H](C)Oc2ccc(NS(=O)(=O)c3ccc(F)cc3)cc2C(=O)N([C@@H](C)CO)C[C@@H]1C -5.42%
CNC[C@H]1Oc2cc(C#CCOC)ccc2S(=O)(=O)N([C@@H](C)CO)C[C@H]1C -0.881%
C[C@H](CO)N1C[C@H](C)[C@@H](CN(C)S(=O)(=O)c2ccc(F)cc2)Oc2ccc(NC(=O)CCCCCC(=O)Nc3ccccc3N)cc2CC1=O -1.08%
C[C@@H]1CN([C@@H](C)CO)C(=O)Cc2cc(NC(=O)CCCCCC(=O)Nc3ccccc3N)ccc2O[C@H]1CN(C)Cc1ccc(Cl)c(Cl)c1 -4.04%
CC(C)NC(=O)N(C)C[C@H]1Oc2ncc(C#CC3(O)CCCC3)cc2C(=O)N([C@H](C)CO)C[C@@H]1C -3.09%
CC(=O)N(C)C[C@H]1Oc2cc(C#CCN(C)C)ccc2S(=O)(=O)N([C@H](C)CO)C[C@H]1C -0.922%
CNC[C@H]1Oc2cc(-c3ccc(C(=O)N(C)C)cc3)ccc2S(=O)(=O)N([C@@H](C)CO)C[C@@H]1C 2.38%
COc1ccc(S(=O)(=O)N(C)C[C@H]2OCCCC[C@H](C)Oc3ccc(NC(=O)Nc4ccc(F)cc4)cc3C(=O)N([C@@H](C)CO)C[C@H]2C)cc1 -1.05%
CCCC#Cc1cnc2c(c1)C(=O)N([C@@H](C)CO)C[C@@H](C)[C@@H](CN(C)Cc1ccccc1F)O2 4.92%
CC(C)CC#Cc1cnc2c(c1)C(=O)N([C@@H](C)CO)C[C@@H](C)[C@@H](CN(C)C(=O)c1cccnc1)O2 -0.174%
C[C@H](CO)N1C[C@H](C)[C@@H](CN(C)C)Oc2cc(C#Cc3ccccc3)ccc2S1(=O)=O -6.31%
CC(=O)N(C)C[C@H]1Oc2cc(C#Cc3ccccc3F)ccc2S(=O)(=O)N([C@@H](C)CO)C[C@H]1C -2.4%
Cc1ccc(-c2cnc3c(c2)C(=O)N([C@H](C)CO)C[C@H](C)[C@@H](CN(C)S(C)(=O)=O)O3)cc1 4.66%
CCC(=O)N(C)C[C@H]1Oc2cc(C#CCOC)ccc2S(=O)(=O)N([C@H](C)CO)C[C@H]1C -1.1%
CCCC#Cc1cnc2c(c1)C(=O)N([C@H](C)CO)C[C@@H](C)[C@@H](CN(C)C(=O)C1CCOCC1)O2 11.1%
O=C(C[C@H]1C[C@H]2c3cc(NC(=O)Nc4ccc(F)cc4)ccc3O[C@H]2[C@@H](CO)O1)NCC1CC1 2.39%
Cc1ccc(-c2cnc3c(c2)C(=O)N([C@H](C)CO)C[C@@H](C)[C@H](CN(C)Cc2ccccc2C(=O)O)O3)cc1 12.9%
C/C=C/c1ccc2c(c1)O[C@H](CN(C)C(C)=O)[C@H](C)CN([C@H](C)CO)S2(=O)=O 8.37%
COc1ccc(C#Cc2cnc3c(c2)C(=O)N([C@H](C)CO)C[C@H](C)[C@H](CN(C)C(=O)CC2CC2)O3)cc1 -0.614%
CCC(=O)N(C)C[C@@H]1Oc2cc(C#CCOC)ccc2S(=O)(=O)N([C@H](C)CO)C[C@H]1C -17.7%
C[C@@H]1CCCCO[C@H](CN(C)C(=O)CCC(F)(F)F)[C@H](C)CN([C@H](C)CO)C(=O)c2cc(NC(=O)NC3CCCCC3)ccc2O1 -3.86%
COCC#Cc1ccc2c(c1)O[C@@H](CN(C)S(C)(=O)=O)[C@H](C)CN([C@H](C)CO)S2(=O)=O -5.23%
COc1ccccc1CNC(=O)C[C@@H]1C[C@@H]2c3cc(NC(=O)C4CCOCC4)ccc3O[C@@H]2[C@@H](CO)O1 -2.77%
CCCN(C)C[C@H]1Oc2cc(C#CCC(C)C)ccc2S(=O)(=O)N([C@H](C)CO)C[C@H]1C 0.338%
CC(/C=C/C(=O)NO)=C\c1ccccc1OCc1ccc(COc2ccc3ccncc3c2)cc1 -5.12%
Cc1noc(C)c1NC(=O)N(C)C[C@@H]1OCCCC[C@H](C)Oc2ccc(NC(=O)C3CCCCC3)cc2C(=O)N([C@H](C)CO)C[C@@H]1C 3.93%
C[C@H]1CN([C@@H](C)CO)S(=O)(=O)c2ccc(C3=CCCC3)cc2O[C@H]1CN(C)C(=O)Cc1ccncc1 -1.21%
